High-throughput results from PubChem BioAssay.
The full list was thinned out, with hits kept by preference.
Dicer inh – human Dicer pre-microRNA cleavage inhibition. cat-ELCCA pre-miR-21 Dicer processing, chemiluminescence; hits give high values. z-score at 25 µM. 47,000 compounds, 6% hits. AID 1347074; in the data active = z-score above about 3, passing the limit was not always enough;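 note: plate controls were vehicle for no effect and no enzyme for full effect; higher signal means more uncleaved substrate so more Dicer inhibition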
An asterisk follows results filed as active.

SMILES	Dicer inh
COC(=O)c1scc(NS(=O)(=O)c2ccc(Cl)cc2Cl)c1C(=O)OC	0
C/C(=N\OC(=O)c1ccc(C(F)(F)F)cc1)c1ccn(S(=O)(=O)c2ccccc2)c1	-0.23
CNC(=S)NNC(=O)c1sc2nc(C)cc(C)c2c1N	4.6*
O=C1C(=O)N(Cc2ccc(Cc3ccc(CN4C(=O)C(=O)c5ccccc54)cc3)cc2)c2ccccc21	-1.3
Cc1sc2c(c1C)C(=O)/C(=C\Nc1ccccn1)S(=O)(=O)N2C	0.25
COc1ccc(N2C(=O)CC(Sc3nc(C)c4ccccc4n3)C2=O)cc1 (stereo not given)	1.7
O=C(CN1C2=NCCN2c2ccccc21)c1ccc(Cl)cc1	0
CC(C)c1ccc2nc(-c3ccc(N)cc3)[nH]c2c1	19*
Cc1cccc(C)c1NC(=O)CSc1c(Cl)cccc1[N+](=O)[O-]	-0.4
N#Cc1cn(CCSc2cc(C(F)(F)F)nc3ccccc23)c(=O)[nH]c1=O	0.24
COc1ccc(O)c(-c2cc(C(F)(F)F)nc(-c3ccccc3)n2)c1	1.2
Cn1cc(/C=C/c2nc3ccccc3c(=O)n2Cc2ccccc2)c2ccccc21	2.9
O=C(c1ccc(Cl)cc1)C(C(=O)N1CCc2ccccc2C1)n1ccccc1=O (stereo not given)	-0.68
O=C1c2oc3ccccc3c(=O)c2C(c2ccc(F)cc2)N1Cc1ccc2c(c1)OCO2 (stereo not given)	1.4
O/N=C/c1c(-c2ccc(Cl)cc2)[nH]c2ccccc12	5*
N#Cc1ccc(CSC2=NCN(Cc3ccccc3)CN2)cc1	-0.69
COCCCNC(=O)c1sc2cc(Cl)ccc2c1Cl	0.13
O=C(C1=NNCC1c1c2ccccc2cc2ccccc12)c1ccc(Br)cc1 (stereo not given)	-0.74
COc1ccccc1-c1nc(-c2ccc(-c3ccc(C)cc3)nc2OC)no1	-0.1
COc1ccc(CCNC(=S)Nc2c(Br)cc(F)cc2Br)cc1OC	0.7
Cc1nc(Nc2ncc3c(n2)CC(c2ccccc2)CC3=O)nc2ccccc12 (stereo not given)	1.3
CC(=O)N1N=C(c2c(-c3c(Cl)cccc3Cl)noc2C)OC1c1ccc([N+](=O)[O-])s1 (stereo not given)	-5.7
O=C(CC1Sc2ccccc2NC1=O)Nc1ccc(Cl)cc1 (stereo not given)	-0.08
c1ccc2c(c1)NC(c1ccc3c(c1)CCO3)n1cccc1-2 (stereo not given)	3.4*
O=C(Cc1nc(O)cs1)c1ccccc1	-1.3
SMILES	Dicer inh
CCOc1cccc(C(Nc2ccccn2)c2ccc3ccc(C)nc3c2O)c1O (stereo not given)	0.08
O=C(Cn1nnc2sc3c(c2c1=O)CCCC3)Nc1ccc(F)c(Cl)c1	3.6*
O=C1c2cccc3cccc(c23)C(=O)N1CCCNCCO	2.6
Cc1c2c(n3c(nc4ccccc43)c1C#N)N(Cc1cccnc1)CC2	-1.2
CC(C)c1ccc(NC(=S)NC2CC3CCC2C3)cc1 (stereo not given)	-0.06
CCCSc1ccc2c3c(cccc13)C(=O)N(c1ccccc1)C2=O	-1.1
Cc1sc2c(c1C)C(=O)/C(=C\Nc1ncccn1)S(=O)(=O)N2C	2
COc1ccc(C2N(S(=O)(=O)c3ccc(C)cc3)CCN2S(=O)(=O)c2ccc(C)cc2)cc1	3.7*
Cc1ccc(S(=O)(=O)Nc2ccc(O)c3cccnc23)cc1	3.3*
N#CCCN(Cc1ccccc1)S(=O)(=O)c1ccc(F)cc1	-0.74
Cc1oc(-c2ccccc2)cc1C(=O)/C=C/N(C)C	1.7
O=C(Nc1nc2n(n1)C(c1ccc(F)cc1)C=C(c1ccc(Cl)cc1)N2)c1cccs1 (stereo not given)	17*
CCn1c(NCc2c(O)ccc3ccccc23)nc2ccccc21	-0.45
COc1cc2c(cc1OC)C(=O)NCC2	0.66
CC1CN(Cc2c(O)ccc3c2oc(=O)c2ccccc23)CC(C)O1 (stereo not given)	3.1*
CC(C)CNc1nc(Oc2ccc(=O)n(C)n2)nc(N2CCOCC2)n1	1.6
N#C/C(=C\c1ccc(Cl)cc1)S(=O)(=O)Cc1ccco1	-0.03
c1ccc(Cc2nnc3sc(-c4ccco4)nn23)cc1	-0.3
CCOc1ccc(-c2nn3c(COc4ccccc4)nnc3s2)cc1	2
CCN(CC)CCn1c(-c2ccc(OC)cc2)nc(=S)c2c1CC(C)(C)OC2	0.56
CCOC(=O)c1nc2sc3c(c2c(=O)[nH]1)CCCC3	-0.09
Cn1c(=O)c(Nc2ccccc2)c2c3c(cccc31)C(=O)c1ccccc1-2	3.3*
COc1ccccc1C1C(C(=O)OC2CCCCC2)=C(C)NC2=C1C(=O)CC(C)(C)C2 (stereo not given)	-0.36
NC(=NC(=O)c1cccc(Cn2cc(C(F)(F)F)ccc2=O)c1)c1ccccc1	-0.66
CCOC(=O)c1c(SC)nc2ccc(Cl)cc2c1N1CCCCCC1	-1.4
CC(=O)N1CCC(=O)Nc2ccccc21	-0.11
CC(C)n1c(NCc2ccccc2O)nc2ccccc21	0.13
